Binding signal data for 7 sequences are collected here from PMC7862700, “An all-to-all approach to the identification of sequence-specific readers for epigenetic DNA modifications on cytosine”.

Test in all cases: DAPPL (digital affinity profiling via proximity ligation, sequencing); 10 mM Tris-HCl pH 7.5, 50 mM NaCl, 1 mM DTT, 4% glycerol, room temperature, 30 min; GST-TFs on glutathione beads, 16-mer random dsDNA library, 0.1% formaldehyde crosslink after washing; high values mean tight binding
In one experiment the target is T1, FEV (Homo sapiens, UniProt Q99581 1-238).
T1 sequence: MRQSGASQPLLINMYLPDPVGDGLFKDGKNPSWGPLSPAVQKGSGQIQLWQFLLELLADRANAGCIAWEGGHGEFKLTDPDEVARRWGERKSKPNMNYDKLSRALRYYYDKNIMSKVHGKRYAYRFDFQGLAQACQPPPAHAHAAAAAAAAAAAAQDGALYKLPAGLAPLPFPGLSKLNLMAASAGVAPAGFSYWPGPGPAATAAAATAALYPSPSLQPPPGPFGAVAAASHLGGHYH
As to conditions: protein: recombinant; tags: N-terminal GST; dsDNA, one strand shown. An outline of the steps:
(§1)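 Yeast served to express human transcription factors as GST fusions, which were then captured on glutathione beads and labelled with DNA barcodes. Pooled with a tag-only sample, they were incubated with 200 nmole of a 16-mer random double-stranded DNA library for 30 min at room temperature in Tris/NaCl/DTT/glycerol buffer, washed, crosslinked with 0.1% formaldehyde, ligated by proximity, amplified by PCR and sequenced. Dividing each hexamer's read frequency for a factor by its frequency for the tag-only sample gives the binding signal.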

A further experiment has as its target ETV5 (Homo sapiens, UniProt P41161 1-510). The note with it: protein: recombinant; tags: N-terminal GST; dsDNA, one strand shown. In short, it runs like this: as §1
The next experiment concerns the target HSF1 (Homo sapiens, UniProt Q00613 1-529). The note with it: protein: recombinant; tags: N-terminal GST; chain copies: 3; dsDNA, one strand shown. An outline of the steps:
as §1

The next experiment has as its target T2, SPIC (Homo sapiens, UniProt Q8N5J4 1-248).
T2 sequence: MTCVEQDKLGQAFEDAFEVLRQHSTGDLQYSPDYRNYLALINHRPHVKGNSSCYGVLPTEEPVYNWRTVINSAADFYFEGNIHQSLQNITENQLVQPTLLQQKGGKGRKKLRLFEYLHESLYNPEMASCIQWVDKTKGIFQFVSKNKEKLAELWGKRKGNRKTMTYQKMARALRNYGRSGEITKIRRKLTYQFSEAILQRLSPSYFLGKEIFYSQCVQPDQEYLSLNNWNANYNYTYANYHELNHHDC
The note with it: protein: recombinant; tags: N-terminal GST; dsDNA, one strand shown. An outline of the steps:
as §1

For the next experiment, the target named is ELF4 (Homo sapiens, UniProt Q99607 1-663). As to conditions: protein: recombinant; tags: N-terminal GST; dsDNA, one strand shown. In short, it runs like this:
as §1

The next experiment deals with T3, ELK4 (Homo sapiens, UniProt P28324-2 1-405).
T3 sequence: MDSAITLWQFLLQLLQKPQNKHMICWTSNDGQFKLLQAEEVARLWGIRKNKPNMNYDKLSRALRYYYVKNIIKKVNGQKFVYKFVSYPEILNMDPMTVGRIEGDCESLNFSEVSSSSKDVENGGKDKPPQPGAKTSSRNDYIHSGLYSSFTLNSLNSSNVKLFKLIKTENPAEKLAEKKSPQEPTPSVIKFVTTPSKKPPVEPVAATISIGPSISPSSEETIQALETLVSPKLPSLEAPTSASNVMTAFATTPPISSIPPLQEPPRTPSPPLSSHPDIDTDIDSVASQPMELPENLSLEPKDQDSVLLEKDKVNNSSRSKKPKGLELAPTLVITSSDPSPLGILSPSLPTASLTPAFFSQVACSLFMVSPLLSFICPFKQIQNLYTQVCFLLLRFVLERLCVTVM
The note with it: protein: recombinant; tags: N-terminal GST; dsDNA, one strand shown. An outline of the steps: as §1

Another experiment deals with T4, ETV2 (Homo sapiens, UniProt O00321 1-342).
T4 sequence: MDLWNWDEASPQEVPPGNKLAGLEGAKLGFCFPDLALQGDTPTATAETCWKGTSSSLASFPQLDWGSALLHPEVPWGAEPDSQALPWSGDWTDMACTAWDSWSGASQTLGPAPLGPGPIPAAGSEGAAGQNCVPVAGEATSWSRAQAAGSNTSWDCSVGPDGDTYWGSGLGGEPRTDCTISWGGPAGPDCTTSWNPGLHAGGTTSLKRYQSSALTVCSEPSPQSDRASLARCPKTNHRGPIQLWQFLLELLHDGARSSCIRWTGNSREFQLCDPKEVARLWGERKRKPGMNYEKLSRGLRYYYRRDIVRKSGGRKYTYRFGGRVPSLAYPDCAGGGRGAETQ
As to conditions: protein: recombinant; tags: N-terminal GST; dsDNA, one strand shown. An outline of the steps:
as §1

Another experiment deals with T5, ELF3 (Homo sapiens, UniProt P78545 1-371).
T5 sequence: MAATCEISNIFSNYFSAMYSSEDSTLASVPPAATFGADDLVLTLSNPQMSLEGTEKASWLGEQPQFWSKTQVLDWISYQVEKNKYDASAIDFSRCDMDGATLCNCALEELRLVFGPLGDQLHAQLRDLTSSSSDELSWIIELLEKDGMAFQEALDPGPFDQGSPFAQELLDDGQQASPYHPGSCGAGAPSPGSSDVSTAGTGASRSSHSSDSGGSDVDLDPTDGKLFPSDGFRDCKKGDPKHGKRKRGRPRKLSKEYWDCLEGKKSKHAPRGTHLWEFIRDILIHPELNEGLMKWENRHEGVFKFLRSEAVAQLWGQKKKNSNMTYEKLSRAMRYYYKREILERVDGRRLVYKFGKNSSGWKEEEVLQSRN
The note with it: protein: recombinant; tags: N-terminal GST; dsDNA, one strand shown. In short, it runs like this:
as §1

The next experiment concerns the target CRX (Homo sapiens, UniProt O43186 1-299). The note with it: protein: recombinant; tags: N-terminal GST; dsDNA, one strand shown. An outline of the steps: as §1
A further experiment deals with ETV1 (Homo sapiens, UniProt P50549 1-477). The note with it: protein: recombinant; tags: N-terminal GST; dsDNA, one strand shown. In short, it runs like this: as §1
Chain of ETV1 (P50549 whole entry): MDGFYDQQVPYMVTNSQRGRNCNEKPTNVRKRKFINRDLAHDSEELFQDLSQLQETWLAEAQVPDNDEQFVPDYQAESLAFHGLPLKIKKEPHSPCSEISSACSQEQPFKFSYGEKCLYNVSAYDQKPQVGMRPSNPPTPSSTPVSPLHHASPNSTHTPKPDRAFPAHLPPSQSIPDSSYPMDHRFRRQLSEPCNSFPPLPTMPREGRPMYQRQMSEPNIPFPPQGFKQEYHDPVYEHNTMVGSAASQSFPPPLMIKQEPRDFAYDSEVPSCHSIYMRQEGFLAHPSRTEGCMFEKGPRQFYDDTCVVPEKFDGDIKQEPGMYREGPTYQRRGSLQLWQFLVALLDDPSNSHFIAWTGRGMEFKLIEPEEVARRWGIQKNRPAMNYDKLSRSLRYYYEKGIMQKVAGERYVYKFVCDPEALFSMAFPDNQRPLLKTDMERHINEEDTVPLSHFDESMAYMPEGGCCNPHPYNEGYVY

Chain of HSF1 (Q00613 whole entry): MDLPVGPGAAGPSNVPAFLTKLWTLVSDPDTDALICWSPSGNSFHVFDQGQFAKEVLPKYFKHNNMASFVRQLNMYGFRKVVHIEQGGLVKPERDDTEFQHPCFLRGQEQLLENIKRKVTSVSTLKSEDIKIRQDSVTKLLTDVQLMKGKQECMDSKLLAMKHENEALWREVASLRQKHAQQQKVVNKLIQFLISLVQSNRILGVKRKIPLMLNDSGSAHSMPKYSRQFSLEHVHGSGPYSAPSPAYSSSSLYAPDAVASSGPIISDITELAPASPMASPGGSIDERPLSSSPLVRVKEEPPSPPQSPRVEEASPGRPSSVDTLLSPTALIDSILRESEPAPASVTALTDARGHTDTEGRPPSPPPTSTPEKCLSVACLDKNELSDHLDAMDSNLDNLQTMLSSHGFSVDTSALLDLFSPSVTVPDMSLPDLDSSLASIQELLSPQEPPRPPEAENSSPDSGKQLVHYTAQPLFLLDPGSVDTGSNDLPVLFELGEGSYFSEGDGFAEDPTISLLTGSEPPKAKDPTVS
Chain of ETV5 (P41161 whole entry): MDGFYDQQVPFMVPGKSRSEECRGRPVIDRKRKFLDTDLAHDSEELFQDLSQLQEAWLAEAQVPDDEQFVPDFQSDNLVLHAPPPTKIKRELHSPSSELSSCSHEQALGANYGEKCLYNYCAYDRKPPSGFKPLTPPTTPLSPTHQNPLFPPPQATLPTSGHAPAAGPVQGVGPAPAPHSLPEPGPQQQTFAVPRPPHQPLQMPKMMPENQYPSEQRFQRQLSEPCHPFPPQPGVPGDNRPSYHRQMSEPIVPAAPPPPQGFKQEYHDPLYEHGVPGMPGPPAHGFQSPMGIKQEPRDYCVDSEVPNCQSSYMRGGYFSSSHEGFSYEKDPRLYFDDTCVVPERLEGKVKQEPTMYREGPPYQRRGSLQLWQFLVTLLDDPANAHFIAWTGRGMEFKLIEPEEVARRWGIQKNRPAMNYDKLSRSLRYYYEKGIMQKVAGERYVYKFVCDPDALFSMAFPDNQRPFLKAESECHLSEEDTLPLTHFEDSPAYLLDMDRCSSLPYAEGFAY
Chain of ELF4 (Q99607 whole entry): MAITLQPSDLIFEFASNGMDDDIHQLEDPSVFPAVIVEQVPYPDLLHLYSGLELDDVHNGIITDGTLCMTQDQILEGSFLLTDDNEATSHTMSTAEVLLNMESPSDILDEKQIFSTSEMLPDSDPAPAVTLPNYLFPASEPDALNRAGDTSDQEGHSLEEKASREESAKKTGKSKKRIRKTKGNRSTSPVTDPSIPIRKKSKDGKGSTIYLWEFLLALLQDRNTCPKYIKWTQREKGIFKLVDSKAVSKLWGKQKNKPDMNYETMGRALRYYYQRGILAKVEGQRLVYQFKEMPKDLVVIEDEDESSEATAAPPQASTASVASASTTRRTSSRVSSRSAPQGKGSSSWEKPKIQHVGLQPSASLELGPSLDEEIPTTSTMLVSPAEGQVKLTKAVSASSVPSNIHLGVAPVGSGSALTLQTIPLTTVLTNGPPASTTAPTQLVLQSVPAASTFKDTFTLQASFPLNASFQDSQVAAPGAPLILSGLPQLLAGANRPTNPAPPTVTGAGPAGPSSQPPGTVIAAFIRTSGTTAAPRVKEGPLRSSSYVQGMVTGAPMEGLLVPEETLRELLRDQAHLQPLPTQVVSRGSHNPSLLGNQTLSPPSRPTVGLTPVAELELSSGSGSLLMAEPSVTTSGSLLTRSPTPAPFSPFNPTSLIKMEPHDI
Chain of CRX (O43186 whole entry): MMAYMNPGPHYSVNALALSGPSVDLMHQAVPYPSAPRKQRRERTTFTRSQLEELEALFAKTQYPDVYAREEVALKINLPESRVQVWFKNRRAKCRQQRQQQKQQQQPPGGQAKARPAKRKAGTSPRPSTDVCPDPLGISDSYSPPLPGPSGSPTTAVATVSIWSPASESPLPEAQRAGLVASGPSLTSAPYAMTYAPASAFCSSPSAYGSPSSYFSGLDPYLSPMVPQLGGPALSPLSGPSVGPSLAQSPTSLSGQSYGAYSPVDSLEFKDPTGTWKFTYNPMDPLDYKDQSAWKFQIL

As to GCTAGC, the binding signal in the experiment with FEV was 1.31 fold enrichment (6-mer frequency, TF over GST control); with ETV5 it was 1.24 fold enrichment (6-mer frequency, TF over GST control); in the experiment with HSF1, 1.19 fold enrichment (6-mer frequency, TF over GST control); with SPIC, 1.28 fold enrichment (6-mer frequency, TF over GST control); with ELF4, 1.3 fold enrichment (6-mer frequency, TF over GST control); with ELK4 it was 1.23 fold enrichment (6-mer frequency, TF over GST control). For the same sequence, the binding signal with ETV2 was 1.39 fold enrichment (6-mer frequency, TF over GST control); with ELF3, 1.2 fold enrichment (6-mer frequency, TF over GST control); in the experiment with CRX it was 1.05 fold enrichment (6-mer frequency, TF over GST control); with ETV1, 1.24 fold enrichment (6-mer frequency, TF over GST control).
On to ACTTTA, for which the binding signal is 1.15 fold enrichment (6-mer frequency, TF over GST control) in the experiment with FEV; 1.21 fold enrichment (6-mer frequency, TF over GST control) in the experiment with ETV5; 1.33 fold enrichment (6-mer frequency, TF over GST control) with HSF1; 1.21 fold enrichment (6-mer frequency, TF over GST control) with SPIC; 1.23 fold enrichment (6-mer frequency, TF over GST control) with ELF4; 1.15 fold enrichment (6-mer frequency, TF over GST control) with ELK4. Moreover, the binding signal in the experiment with ETV2 was 1.26 fold enrichment (6-mer frequency, TF over GST control); with ELF3 it was 1.23 fold enrichment (6-mer frequency, TF over GST control); with CRX it was 1.54 fold enrichment (6-mer frequency, TF over GST control); in the experiment with ETV1 it was 1.21 fold enrichment (6-mer frequency, TF over GST control).
As for TCTTGA, the binding signal in the experiment with FEV was 1.3 fold enrichment (6-mer frequency, TF over GST control); with ETV5, 1.14 fold enrichment (6-mer frequency, TF over GST control); in the experiment with HSF1, 1.61 fold enrichment (6-mer frequency, TF over GST control); in the experiment with SPIC, 1.21 fold enrichment (6-mer frequency, TF over GST control); with ELF4 it was 1.33 fold enrichment (6-mer frequency, TF over GST control); with ELK4, 1.4 fold enrichment (6-mer frequency, TF over GST control). Further, the binding signal was 1.2 fold enrichment (6-mer frequency, TF over GST control) with ETV2; 1.19 fold enrichment (6-mer frequency, TF over GST control) in the experiment with ELF3; 1.44 fold enrichment (6-mer frequency, TF over GST control) with CRX; 1.17 fold enrichment (6-mer frequency, TF over GST control) with ETV1.
Turning to TCCTTG, the binding signal in the experiment with FEV was 1.21 fold enrichment (6-mer frequency, TF over GST control); with ETV5, 1.22 fold enrichment (6-mer frequency, TF over GST control); with HSF1 it was 1.15 fold enrichment (6-mer frequency, TF over GST control); with SPIC it was 1.23 fold enrichment (6-mer frequency, TF over GST control); in the experiment with ELF4 it was 1.27 fold enrichment (6-mer frequency, TF over GST control); with ELK4 it was 1.41 fold enrichment (6-mer frequency, TF over GST control). The binding signal was 1 fold enrichment (6-mer frequency, TF over GST control) with ETV2; 1.31 fold enrichment (6-mer frequency, TF over GST control) with ELF3; 1.11 fold enrichment (6-mer frequency, TF over GST control) with CRX; 1.35 fold enrichment (6-mer frequency, TF over GST control) with ETV1.
Consider TCTTTC, for which the binding signal is 1.39 fold enrichment (6-mer frequency, TF over GST control) with FEV; 1.36 fold enrichment (6-mer frequency, TF over GST control) with ETV5; 1.82 fold enrichment (6-mer frequency, TF over GST control) with HSF1; 1.31 fold enrichment (6-mer frequency, TF over GST control) with SPIC; 1.32 fold enrichment (6-mer frequency, TF over GST control) with ELF4; 1.46 fold enrichment (6-mer frequency, TF over GST control) in the experiment with ELK4. Moreover, the binding signal is 1.42 fold enrichment (6-mer frequency, TF over GST control) in the experiment with ETV2; 1.19 fold enrichment (6-mer frequency, TF over GST control) in the experiment with ELF3; 1.41 fold enrichment (6-mer frequency, TF over GST control) in the experiment with CRX; 1.47 fold enrichment (6-mer frequency, TF over GST control) with ETV1.
Take CCATTT: the binding signal with FEV was 1.5 fold enrichment (6-mer frequency, TF over GST control); with ETV5, 1.47 fold enrichment (6-mer frequency, TF over GST control); in the experiment with HSF1, 1.01 fold enrichment (6-mer frequency, TF over GST control); in the experiment with SPIC, 1.42 fold enrichment (6-mer frequency, TF over GST control); in the experiment with ELF4, 1.32 fold enrichment (6-mer frequency, TF over GST control); with ELK4, 1.41 fold enrichment (6-mer frequency, TF over GST control). The binding signal with ETV2 was 1.38 fold enrichment (6-mer frequency, TF over GST control); in the experiment with ELF3, 1.28 fold enrichment (6-mer frequency, TF over GST control); with CRX, 1.01 fold enrichment (6-mer frequency, TF over GST control); in the experiment with ETV1 it was 1.36 fold enrichment (6-mer frequency, TF over GST control).
As to TCTCTT, the binding signal is 1.41 fold enrichment (6-mer frequency, TF over GST control) in the experiment with FEV; 1.39 fold enrichment (6-mer frequency, TF over GST control) in the experiment with ETV5; 1.39 fold enrichment (6-mer frequency, TF over GST control) in the experiment with HSF1; 1.34 fold enrichment (6-mer frequency, TF over GST control) in the experiment with SPIC; 1.34 fold enrichment (6-mer frequency, TF over GST control) with ELF4; 1.49 fold enrichment (6-mer frequency, TF over GST control) in the experiment with ELK4. Besides, the binding signal is 1.37 fold enrichment (6-mer frequency, TF over GST control) with ETV2; 1.28 fold enrichment (6-mer frequency, TF over GST control) with ELF3; 1.58 fold enrichment (6-mer frequency, TF over GST control) with CRX; 1.42 fold enrichment (6-mer frequency, TF over GST control) with ETV1.
